Source: article PMC7819943, “Rice protein-binding microarrays: a tool to detect cis-acting elements near promoter regions in rice”
The full ranking holds about 68,000 sequences; the median of “fluorescence intensity (a.u.)” is about 9,100, and the highest 2% start at about 16,000. Many of the other results were omitted from the sample, so the highest values are more common in it than they were.

Target: OsWRKY34 (Oryza sativa, UniProt Q0JBA9 1-250)
Experiment: protein-binding microarray (RPBM); PBS, 2% BSA, 51.3 ng/ul salmon testes DNA, 50 uM zinc acetate, 200 nM TF, 25 C, 1 h; high values mean tight binding
Details: protein: recombinant; tags: N-terminal polyhistidine and DsRed monomer fusion (pET32a); label: CyDye5-dUTP incorporated in the synthesized complementary strand; 3' TTTTT single-stranded linker to array surface; dsDNA, one strand shown
Procedure, shortened: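 Transcription factors were each fused at the N-terminus to a polyhistidine tag plus DsRed and expressed in E. coli BL21-CodonPlus before Ni–NTA purification. Binding to a double-stranded custom Agilent array was carried out with 200 nM protein at 25 °C for 1 h in PBS, 2% BSA, salmon testes DNA and 50 µM zinc acetate. The binding signal is per-feature fluorescence intensity, in arbitrary units, on an Axon 4000B scanner.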

Chain of OsWRKY34 (Q0JBA9 entry or part of it): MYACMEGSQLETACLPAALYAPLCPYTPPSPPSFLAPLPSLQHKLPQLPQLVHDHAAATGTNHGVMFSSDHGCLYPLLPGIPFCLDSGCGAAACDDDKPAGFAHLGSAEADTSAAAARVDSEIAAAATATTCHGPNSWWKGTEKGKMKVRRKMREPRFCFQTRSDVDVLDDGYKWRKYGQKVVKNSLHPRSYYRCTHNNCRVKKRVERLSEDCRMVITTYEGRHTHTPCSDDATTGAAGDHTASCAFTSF

Row | Sequence | binding signal
1 | ACTGGTCGAACCTTGGCGGGGAGGGGCCGGCCGGCCTCATCGGAGTCACCTAGTGCAG | 8640 fluorescence intensity (a.u.)
2 | ATATATATATATATATATATATATATATATACACACACACCGGAGTCACCTAGTGCAG | 22200 fluorescence intensity (a.u.)
3 | TTACCTCGCGTACCCTCGCACCCGTCTCCCGCAGACAGATCGGAGTCACCTAGTGCAG | 8480 fluorescence intensity (a.u.)
4 | GATGAGTCCTCACCTGAGTTTCTTCCGTCCATGGCGGCCGCGGAGTCACCTAGTGCAG | 10500 fluorescence intensity (a.u.)
5 | TAACACCGTTGACTTTTTAGCTCATGTTTGACCATTCGTCCGGAGTCACCTAGTGCAG | 27400 fluorescence intensity (a.u.)
6 | TGATAGTGGTGGGGTGGTATTGGTCCTAGCTTTGTACTCCCGGAGTCACCTAGTGCAG | 18700 fluorescence intensity (a.u.)
7 | AGGATTTTTTTTTTGTCAACGTATTTCTATTACCTGCTGTCGGAGTCACCTAGTGCAG | 9630 fluorescence intensity (a.u.)
8 | CGCAATCCACTTTCTCTCGCCAAGTCGTCGTCCATCCGATCGGAGTCACCTAGTGCAG | 9020 fluorescence intensity (a.u.)
9 | GGTTCTGTTCTATATACTCCGACACCATACTGATTAGTCTCGGAGTCACCTAGTGCAG | 10900 fluorescence intensity (a.u.)
10 | CAAGATGGGTCGGGTTGGGTGGGGTTACTCGCACTAGCACCGGAGTCACCTAGTGCAG | 22300 fluorescence intensity (a.u.)
11 | CCTTACCGTACAAGGGAGGAGGAGGTGGTGGTGGTGGAGGCGGAGTCACCTAGTGCAG | 13000 fluorescence intensity (a.u.)
12 | GATTGCTTTGTGGGTGTATGGTTCATCTTCAATGGTTTACCGGAGTCACCTAGTGCAG | 8030 fluorescence intensity (a.u.)
13 | CTTTTGGTCTTCCCTTTCTTTTCTTCTTCTTCTTCTTCTTCGGAGTCACCTAGTGCAG | 10400 fluorescence intensity (a.u.)
14 | CTTGGCTTGGTTTGGTTTGGTGTTTGATCACGCGGTGGTGCGGAGTCACCTAGTGCAG | 20800 fluorescence intensity (a.u.)
15 | GAGGTGGCTGGAGTGGGGTTTAGTGTTGGTTGTTAGGGATCGGAGTCACCTAGTGCAG | 13500 fluorescence intensity (a.u.)
16 | CCCCTCGCCGCCCTCTCTCTCACAGTCTCACGCATCCCATCGGAGTCACCTAGTGCAG | 8440 fluorescence intensity (a.u.)
17 | GGTTATTTATTTTTATTGGTTTCCCCATTACTGTTGACAGCGGAGTCACCTAGTGCAG | 8360 fluorescence intensity (a.u.)
18 | CTTTTCTCCTTCGGCTATAGTGTCACTGTCCTCGCCTTCTCGGAGTCACCTAGTGCAG | 15700 fluorescence intensity (a.u.)
19 | TCCGTTTCGAAATGCTTGACGCCGTTGACTTTTTTAAACACGGAGTCACCTAGTGCAG | 19400 fluorescence intensity (a.u.)
20 | GGTGGGAGTGCGCATTGAGGATAAGCCACTGATGACGTCTCGGAGTCACCTAGTGCAG | 8600 fluorescence intensity (a.u.)
21 | CGACAAAATTCAACCGTAATTTCAACGTTTTCCTAACTTTCGGAGTCACCTAGTGCAG | 8990 fluorescence intensity (a.u.)
22 | GCCTCGATCGCGGCGGTGGCGGTGGGGAGGGGAGCGCACCCGGAGTCACCTAGTGCAG | 19000 fluorescence intensity (a.u.)

Row | Sequence | binding signal
23 | GCTTGCAGGGCTTGGTTGTTTCTTCTTCCGTTTTTTTTTACGGAGTCACCTAGTGCAG | 13600 fluorescence intensity (a.u.)
24 | CCGTTTCCTTTGCTGGTTGTGTTTTGTGCTTGCATTCATGCGGAGTCACCTAGTGCAG | 12400 fluorescence intensity (a.u.)
25 | GCATACATCTCTACTACCTGCATCTCCATCTCAAATCAAACGGAGTCACCTAGTGCAG | 10400 fluorescence intensity (a.u.)
26 | AGGGTGGGTTATATTTGAGCTGGTTAGCAAAAACTATAATCGGAGTCACCTAGTGCAG | 17900 fluorescence intensity (a.u.)
27 | GGCACCGGCGGAGGGGCGCGGGAGGGGAGGCGGCGGCGAGCGGAGTCACCTAGTGCAG | 15600 fluorescence intensity (a.u.)
28 | ATTACCACTGATGCTGCTTGGTTCGCAATACTTGCTTCTTCGGAGTCACCTAGTGCAG | 9730 fluorescence intensity (a.u.)
29 | AGACGAATGGTCAAACACGTATTAAAAAGTCAACGGTGTCCGGAGTCACCTAGTGCAG | 19700 fluorescence intensity (a.u.)
30 | GCCTCTTTTTTGTCGCTCTCACTGTCTCACACCTACACGTCGGAGTCACCTAGTGCAG | 16400 fluorescence intensity (a.u.)
31 | GGGTGACGGGAGCAGCGGCGCGCGGGTGGTGGGGCTTGGACGGAGTCACCTAGTGCAG | 10700 fluorescence intensity (a.u.)
32 | CCTGCCGTTTTCTTTTTCTTTTTCTTTCCTTTTCCTTTTTCGGAGTCACCTAGTGCAG | 17000 fluorescence intensity (a.u.)
33 | GGCGGCGGAGGAGGAGGAGGCGCGAGGGGAGGCGAGCATGCGGAGTCACCTAGTGCAG | 8150 fluorescence intensity (a.u.)
34 | GTGTCTTGTACATGTCTTCGTTTCTTCCTTTCTCATTTCACGGAGTCACCTAGTGCAG | 10900 fluorescence intensity (a.u.)
35 | GTAGTTTTGTGAAATTTACTTTTTTTTTTTTTTTTGATAACGGAGTCACCTAGTGCAG | 9770 fluorescence intensity (a.u.)
36 | ACTGCTGCTGCATCGGCGCCTTCACCAAGATGTCAACGGACGGAGTCACCTAGTGCAG | 8350 fluorescence intensity (a.u.)
37 | GGCGCTTTATTCAATTGGTCCGCTCTCGGTCTCCTGCACGCGGAGTCACCTAGTGCAG | 8270 fluorescence intensity (a.u.)
38 | GTGTTCATTGCTAGTTGCATTGTGGTTTTCTAGTTAATTACGGAGTCACCTAGTGCAG | 9000 fluorescence intensity (a.u.)
39 | CGGCGGTGGTCTCCGCCGTTGGATCTGGGCGTTGACTTGTCGGAGTCACCTAGTGCAG | 9160 fluorescence intensity (a.u.)
40 | GCTCTAACACACCTTCATCATGCATGCATATGTGCTATTTCGGAGTCACCTAGTGCAG | 8080 fluorescence intensity (a.u.)
41 | ATCCAACCCAACTCCCGTTGCTTTTTGTTGGACCCACTTGCGGAGTCACCTAGTGCAG | 8110 fluorescence intensity (a.u.)
42 | CTAACACATTCATCACATGATTAAAATTTTATTATTTATACGGAGTCACCTAGTGCAG | 8510 fluorescence intensity (a.u.)
43 | GCCTACTTAAATTACATTTCCGCACCCACACCACACACACCGGAGTCACCTAGTGCAG | 11400 fluorescence intensity (a.u.)
